Inconclusive results are not listed. The source made the active and inactive calls. Unless noted, calls follow the shape of the dose curve; as a rule, active = well fitted curve in the direction sought with a large enough effect in the repeat runs; inconclusive = weak or mixed curves; inactive = no such curve, though single readings can be large; an effect the other way counts as inactive or inconclusive.
Key:
[1] = qHTS assay for small molecules that induce genotoxicity in human embryonic kidney cells expressing luciferase-tagged ATAD5 (AID 651632); also: nearly all actives have a fitted effect of over 15% in size
In short: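 Cells were seeded at 2,000 per well, dosed with compound, and incubated 16 hr at 37C in 5% CO2. Luciferase activity was then quantified after a 30 min room-temperature incubation with Amplite.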

[2] = qHTS assay for small molecules that induce genotoxicity in human embryonic kidney cells expressing luciferase-tagged ATAD5 - cell viability (AID 651634; calls by dose curve; also: nearly all actives have a fitted effect of over 25% in size)
In short: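 Cells (HEK293T, luciferase-tagged ATAD5) are seeded at 2,000 per well, dosed with compound or DMSO vehicle, and incubated 15.5 hr at 37C and 5% CO2. CellTiter-Fluor is added for 30 min before fluorescence is measured.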

[3] = qHTS assay to test for compound auto fluorescence at 590 nm (red) in HepG2 cells (AID 720674)
In short: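 1 hr compound incubation on HepG2 cells, 37 C, 5% CO2; plate read ex 540 nm / em 590 nm; intensities reported as Rose Bengal sodium equivalents.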

[4] = qHTS assay to test for compound auto fluorescence at 535 nm (green) in HepG2 cells (AID 720675)
[5] = qHTS assay to test for compound auto fluorescence at 460 nm (blue) in HEK293 cells (AID 720678)
In short: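 HEK293, 2,000 cells/well, 10% dialyzed FBS; attach 4-5 hr 37C; pin compound or DMSO; o/n 37C/5% CO2; fluorescence 405/460 nm; triamterene-equivalent units.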

[6] = qHTS assay to test for compound auto fluorescence at 590 nm (red) in HEK293 cells (AID 720679)
In short: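 Intensity at 540nm excitation and 590nm emission is reported as Rose Bengal sodium-equivalent autofluorescence. Measurements followed overnight exposure (37C, 5% CO2) of HEK293 cells, 2,000 per well, to 23 nL compound.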

[7] = qHTS assay to test for compound auto fluorescence at 535 nm (green) in HEK293 cells (AID 720680)
[8] = qHTS assay to test for compound auto fluorescence at 535 nm (green) in HEK293 cell free culture (AID 720682)
In short: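 Fluorescein serves as the green reference fluorophore; each compound's intrinsic emission at 535 nm (excitation 485 nm) is reported as an equivalent amount of that dye, measured in serum-containing DMEM without cells.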

[9] = qHTS assay to test for compound auto fluorescence at 590 nm (red) in HEK293 cell free culture (AID 720683)
In short: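 Red-channel autofluorescence of compounds in culture medium (DMEM, 10% FBS), no cells, measured at 540/590 nm. Rose Bengal sodium is the reference fluorophore for equivalence.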

[10] = qHTS assay to test for compound auto fluorescence at 590 nm (red) in HepG2 cell free culture (AID 720684)
In short: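 No cells present: MEM + 10% FBS only. Compound pinned in, red label read (540/590 nm). Activity = fluorescence equivalent to Rose Bengal sodium.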

[11] = qHTS assay to test for compound auto fluorescence at 460 nm (blue) in HepG2 cell free culture (AID 720685)
In short: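 Cell-free plates of MEM plus 10% FBS received 23 nL compound or DMSO vehicle; blue-channel (405/460 nm) intensity scored against triamterene as reference fluorophore.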

[12] = qHTS assay to test for compound auto fluorescence at 535 nm (green) in HepG2 cell free culture (AID 720686)
[13] = qHTS assay to test for compound auto fluorescence at 460 nm (blue) in HepG2 cells (AID 720687)
In short: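 Blue-channel autofluorescence (Ex/Em 405/460 nm, triamterene-equivalent) was measured after 1 hr compound exposure at 37 C, 5% CO2. Cells were HepG2, plated overnight at 37 C in MEM plus 10% FBS.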

[14] = target: Glucocorticoid receptor (Homo sapiens) (UniProt P04150); test: qHTS assay to identify small molecule agonists of the glucocorticoid receptor (GR) signaling pathway (AID 720691; active = well fitted activation curve with a large enough effect in the signal ratio in the repeat runs, not every such curve was filed as active; the % refers to the signal ratio)
In short: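 Steps: seed GR-bla HeLa cells, incubate 4 h at 37 C/5% CO2; pin-transfer DMSO-dissolved compounds; incubate 18 h at 37 C; add LiveBLAzer B/G FRET substrate; after 2 h at room temperature, measure fluorescence.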

[15] = qHTS assay for small molecule agonists of the p53 signaling pathway - cell viability (AID 651633; calls by dose curve;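 also: p53RE-bla HCT reporter cells with a stable beta-lactamase p53 reporter; series mostly up to about 83 µM; nearly all actives have a fitted effect of over 30% in size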)
In short: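 Viability counter-read: CellTiter-Glo luminescence (30 min, room temperature) in the same p53RE-bla plates. These plates had been exposed to compounds for 16 h at 37 C.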

[16] = qHTS assay for small molecule disruptors of the mitochondrial membrane potential (AID 720635); also: potency is read from the fitted curve at half-maximal effect
In short: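 Mitochondrial membrane potential tracked with Mito-MPS dye, red aggregates (ex 540/em 590 nm) against green monomers (ex 490/em 535 nm). Compound treatment 1 hr at 37C, dye 30 min in HepG2.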

[17] = qHTS assay to test for compound auto fluorescence at 460 nm (blue) in HEK293 cell free culture (AID 720681)
In short: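 Blue fluorescence (Ex 405/Em 460 nm, triamterene-equivalent) was read immediately after pin transfer of compound or DMSO into medium (DMEM, 10% FBS) without cells.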

[18] = qHTS assay for small molecule disruptors of the mitochondrial membrane potential - cell viability (AID 720634; calls by dose curve;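 also: human HepG2 liver cancer cells; series mostly up to about 83 µM; nearly all actives have a fitted effect of over 20% in size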)
In short: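 Cytotoxicity was measured by ATP quantitation in HepG2 wells that had first been treated with compound for 1 hr and stained with m-MPI dye; CellTiter-Glo incubation was 30 min at room temperature.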

[19] = target: Glucocorticoid receptor (Homo sapiens) (UniProt P04150); test: qHTS assay to identify small molecule antagonists of the glucocorticoid receptor (GR) signaling pathway (AID 720692; active = well fitted inhibition curve with a large enough effect in the signal ratio in the repeat runs, not every such curve was filed as active; the % refers to the signal ratio)
In short: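 Antagonism was scored as loss of dexamethasone-driven (5 nM final) reporter signal in HeLa cells bearing a glucocorticoid response element–beta-lactamase construct, after 18 h compound exposure at 37 C and 2 h FRET substrate loading.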
% is scaled to controls: 0 for no effect and ±100 for the full control effect.

Glucocorticoid receptor (Homo sapiens), sequence (P04150 whole entry, looked up): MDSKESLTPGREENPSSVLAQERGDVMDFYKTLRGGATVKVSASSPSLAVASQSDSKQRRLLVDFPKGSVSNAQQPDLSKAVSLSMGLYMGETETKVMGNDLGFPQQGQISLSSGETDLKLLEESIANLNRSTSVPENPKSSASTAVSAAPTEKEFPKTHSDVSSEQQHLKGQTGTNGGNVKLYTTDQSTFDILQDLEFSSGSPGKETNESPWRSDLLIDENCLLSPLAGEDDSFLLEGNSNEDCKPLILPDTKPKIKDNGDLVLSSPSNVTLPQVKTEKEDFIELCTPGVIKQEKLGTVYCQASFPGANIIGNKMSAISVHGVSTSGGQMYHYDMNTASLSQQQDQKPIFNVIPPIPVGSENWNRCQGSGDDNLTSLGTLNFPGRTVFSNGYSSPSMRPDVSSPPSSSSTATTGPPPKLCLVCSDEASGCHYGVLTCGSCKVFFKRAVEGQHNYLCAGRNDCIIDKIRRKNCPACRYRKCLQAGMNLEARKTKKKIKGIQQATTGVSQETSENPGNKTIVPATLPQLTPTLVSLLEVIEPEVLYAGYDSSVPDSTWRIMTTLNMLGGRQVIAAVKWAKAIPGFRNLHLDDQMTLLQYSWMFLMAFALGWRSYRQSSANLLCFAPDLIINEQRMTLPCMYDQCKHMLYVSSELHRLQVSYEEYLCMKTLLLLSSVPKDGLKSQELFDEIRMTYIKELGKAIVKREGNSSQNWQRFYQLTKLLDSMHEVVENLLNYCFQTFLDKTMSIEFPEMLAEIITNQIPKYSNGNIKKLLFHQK

CN(C)CCN(C)C
inactive: outcome [1] | Potency [2] | outcome [3] | outcome [4] | outcome [5] | outcome [6] | outcome [7] | outcome [8] | outcome [9] | outcome [10] | outcome [11] | outcome [12] | outcome [13] | Potency [14]

NNCc1ccccc1
inactive: Potency [15] | Potency [2] | outcome [3] | outcome [5] | outcome [6] | outcome [7] | outcome [17] | outcome [8] | outcome [9] | outcome [11] | outcome [12] | outcome [13] | Potency [14]
active: Potency [16] 24.8 µM

C[C@@H](N)[C@@H](O)c1ccccc1
inactive: Potency [18] | Potency [16] | fluorescence, relative to Rose Bengal [3] -0.248% [at 18.6 µM] | fluorescence, % of fluorescein control [4] -0.0859% [at 18.6 µM] | fluorescence, % of triamterene [5] 0.0027% [at 18.6 µM] | fluorescence, % of fluorescent control [6] -0.083% [at 18.6 µM] | fluorescence, % of fluorescein [7] 0.072% [at 18.6 µM] | fluorescence, % of fluorescent control [17] -0.0641% [at 18.6 µM] | activity change [8] -0.0136% [at 18.6 µM] | fluorescence, % of fluorescent control [9] 0.0965% [at 18.6 µM] | fluorescence, % of fluorescent control [11] -0.105% [at 18.6 µM] | fluorescence, % of fluorescein control [12] 0.0244% [at 18.6 µM] | fluorescence, % of fluorescent control [13] -0.0421% [at 18.6 µM] | Potency [14] | Potency [19]

CS(=O)(=O)c1ccc(C(=O)C2C(=O)CCCC2=O)c(Cl)c1COCC(F)(F)F
inactive: outcome [1] | Potency [15] | Potency [2] | outcome [3] | outcome [5] | outcome [6] | outcome [7] | outcome [17] | outcome [8] | outcome [9] | outcome [10] | outcome [12] | outcome [13] | Potency [14]

O=[N+]([O-])c1cccc(CCl)c1
inactive: Potency [15] | Potency [2] | Potency [18] | outcome [3] | outcome [4] | outcome [6] | outcome [7] | outcome [17] | outcome [8] | outcome [9] | outcome [11] | outcome [12] | outcome [13] | Potency [14]

C=C(C)[C@H]1CN[C@H](C(=O)O)[C@H]1CC(=O)O
inactive: outcome [1] | Potency [15] | Potency [18] | outcome [3] | outcome [5] | outcome [6] | outcome [7] | outcome [17] | outcome [8] | outcome [9] | outcome [10] | outcome [11] | outcome [12] | outcome [13] | Potency [14]

CC[C@@H](CO)NC(=O)[C@@H]1C=C2c3cccc4c3c(cn4C)C[C@H]2N(C)C1
inactive: outcome [1] | Potency [15] | Potency [2] | Potency [18] | outcome [3] | outcome [6] | outcome [7] | outcome [8] | outcome [9] | outcome [10] | outcome [12] | outcome [13]

CN(C)C1CCCCC1
inactive: Potency [15] | Potency [2] | Potency [18] | outcome [3] | outcome [4] | outcome [5] | outcome [6] | outcome [7] | outcome [17] | outcome [8] | outcome [9] | outcome [10] | outcome [11] | outcome [12] | outcome [13] | Potency [14]

CCNc1nc(Cl)nc(NC(C)(C)C)n1
inactive: outcome [1] | Potency [15] | Potency [2] | Potency [18] | outcome [3] | outcome [4] | outcome [6] | outcome [7] | outcome [17] | outcome [8] | outcome [9] | outcome [10] | outcome [11] | outcome [12] | outcome [13] | Potency [14]
